Screens: PubChem BioAssay, several laboratories
AMPAR-TARP mod: GluA2-stargazin AMPA receptor complex modulation; O88602+P19491; calls only at 30 µM; HEK293 GluA2+stargazin, membrane potential dye (FDSS), glutamate EC50; hits were called plate by plate, in both directions; 40,000 tested, 3.5% active;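 active = any of four per-well response measures lying three or more SD from its plate-wide compound average, in either direction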
Target sequence (O88602 whole entry, looked up): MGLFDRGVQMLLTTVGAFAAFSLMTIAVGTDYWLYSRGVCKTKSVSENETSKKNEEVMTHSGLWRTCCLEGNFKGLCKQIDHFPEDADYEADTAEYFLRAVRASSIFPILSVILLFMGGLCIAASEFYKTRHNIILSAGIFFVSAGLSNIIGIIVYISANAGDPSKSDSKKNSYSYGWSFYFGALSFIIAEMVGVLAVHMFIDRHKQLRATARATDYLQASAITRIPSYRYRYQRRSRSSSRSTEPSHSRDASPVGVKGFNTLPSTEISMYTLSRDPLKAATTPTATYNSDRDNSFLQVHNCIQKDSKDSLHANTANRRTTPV
Target sequence (P19491 whole entry, looked up): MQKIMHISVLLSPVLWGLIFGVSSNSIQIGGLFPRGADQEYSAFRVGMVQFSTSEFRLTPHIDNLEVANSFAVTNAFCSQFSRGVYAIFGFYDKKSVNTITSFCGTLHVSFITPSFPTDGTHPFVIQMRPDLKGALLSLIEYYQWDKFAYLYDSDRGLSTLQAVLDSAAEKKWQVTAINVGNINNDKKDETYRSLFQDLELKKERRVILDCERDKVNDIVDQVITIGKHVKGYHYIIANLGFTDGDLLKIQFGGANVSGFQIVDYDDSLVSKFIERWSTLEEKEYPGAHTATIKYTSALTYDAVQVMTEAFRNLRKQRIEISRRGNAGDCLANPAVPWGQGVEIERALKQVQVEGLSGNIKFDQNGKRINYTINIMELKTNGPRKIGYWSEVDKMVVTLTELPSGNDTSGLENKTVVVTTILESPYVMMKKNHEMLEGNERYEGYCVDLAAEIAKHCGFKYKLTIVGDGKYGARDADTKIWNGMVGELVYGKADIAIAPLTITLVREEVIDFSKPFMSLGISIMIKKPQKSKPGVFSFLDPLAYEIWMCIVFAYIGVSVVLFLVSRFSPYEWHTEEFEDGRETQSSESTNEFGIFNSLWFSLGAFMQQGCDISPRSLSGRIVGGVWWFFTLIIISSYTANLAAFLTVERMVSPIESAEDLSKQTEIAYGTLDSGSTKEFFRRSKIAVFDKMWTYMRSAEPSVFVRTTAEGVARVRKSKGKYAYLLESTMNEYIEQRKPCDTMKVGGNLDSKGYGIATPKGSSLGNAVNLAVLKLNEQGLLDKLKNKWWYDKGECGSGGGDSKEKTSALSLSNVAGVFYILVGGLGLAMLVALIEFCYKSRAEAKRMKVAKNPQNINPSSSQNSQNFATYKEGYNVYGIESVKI
GIRK2 act: GIRK2 channel activators by thallium flux | HEK293 GIRK2/NPY4 cells, thallium flux fluorescence | 34,000 tested, under 10 active | AID 1259324 | activation (% efficacy), % for hits at 37.5 µM;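 active = primary screen hit, no activity in plain HEK293 cells, and in GIRK2-only cells above 5% efficacy rising with concentration; inactive = the rest, including fluorescent compounds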;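 note: efficacy is normalized control-subtracted fluorescence 15 s after thallium addition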
Calls only; - = inactive; . = not tested or not shown; + = active, no number; ! = not active in a repeat. The full list was thinned out, with hits kept by preference.

SMILES | AMPAR-TARP mod | GIRK2 act
CS(=O)(=O)c1ccc(C(=O)Nc2nnc(-c3ccc(Br)s3)o2)cc1 | - | -
Cc1cc(=O)[nH]c(-n2nc(C)c(CCC(=O)NCc3ccccc3Cl)c2C)n1 | - | -
COc1cc(/C=C2\SC(=S)N(c3ccc(O)cc3)C2=O)cc(OC)c1OC | - | .
COc1cc(C(=O)NCCNc2ccc(Nc3ccncc3)nn2)cc(OC)c1OC | - | -
Cc1cccc(-n2nnc(C(=O)NC3CCCCC3)c2N)c1 | + | -
COCc1cnc2c(c1SCC(=O)Nc1ccc(OC)c(OC)c1)c(=O)n(C)c(=O)n2C | - | .
O=S(=O)(c1cccs1)N1CCN(c2ccc(-c3ccccc3)nn2)CC1 | - | -
NC(=O)Cc1csc(NC(=O)COc2ccc3c(c2)C(=O)CC3)n1 | + | -
CCCOc1cn(-c2ccc(F)cc2)nc1C(=O)N1CCCC1 | - | -
Cc1cccc2sc(NC(=O)c3ccno3)nc12 | - | -
COc1ccc(S(=O)(=O)c2cnc(SCC(=O)Nc3cccc(OC)c3)[nH]c2=O)cc1 | - | -
CS(=O)(=O)c1ccc(C(=O)Nc2nnc(-c3cccnc3)o2)cc1 | + | -
COc1cc(/C=C/C(=O)N2CCC(C)CC2)ccc1OCc1ccccc1 | +! | -
Cc1c(C(=O)NC2CCCC2)c(C(F)(F)F)nn1C1CCN(C(C)C)CC1 | - | -
COc1ccc(C)c2sc(N(Cc3ccncc3)C(=O)/C=C/c3ccc([N+](=O)[O-])cc3)nc12 | + | -
CCC(C(=O)NCCOc1ccc2nnc(-c3ccc(OC)cc3)n2n1)c1ccccc1 (configuration not stated) | - | -
Cc1cc(C)c(S(=O)(=O)NC(C)C)cc1N(C)S(=O)(=O)c1ccccc1 | + | .
CCNC(=O)c1c(NC(=O)c2snnc2CC)sc2c1CCCC2 | - | -
Cc1nc(Nc2cccc(F)c2)nc(N2CCOCC2)c1[N+](=O)[O-] | - | -
COc1ccc(C(=O)Nc2nnc(-c3cccs3)o2)cc1OC | + | .
O=C(NCCCN1CCOC(c2ccccc2)C1)C(=O)NC1CCCC1 (configuration not stated) | . | -
COc1ccc2nc(-c3ccc(C)c(NS(=O)(=O)c4ccc(C)c(C)c4)c3)cn2n1 | . | -
CC(C)NC(=O)CCCCn1c(=O)c2ccccc2n(CC(=O)Nc2ccc3c(c2)OCO3)c1=O | - | .
O=C(NCCCN1CCOC(c2ccccc2)C1)c1ccc(Cl)cc1Cl (configuration not stated) | - | -
CCCCOCC(O)CN1CCN(CCO)CC1 (configuration not stated) | - | -
SMILES | AMPAR-TARP mod | GIRK2 act
COc1ccc(Br)c(C(=O)N(Cc2cccn2C)C2CC2)c1 | . | -
CCOc1ccc2ccccc2c1C(=O)NCCc1ccsc1 | + | -
COc1cc(Cl)c(C)cc1NC(=O)Cn1nc2c(cc1=O)CCCC2 | - | -
O=S(=O)(c1ccc(Oc2ccccc2)cc1)N1CCN(c2ccc3nncn3n2)CC1 | - | -
COc1ccc(S(=O)(=O)Nc2ccc3c(c2)N(C(=O)C(C)(C)C)CC3)cc1 | + | -
COc1ccccc1C(=O)Nc1nnc(-c2ccc(Br)s2)o1 | . | -
Cc1cccc(-n2nc3c(c2NC(=O)C(=O)NCc2ccco2)CS(=O)(=O)C3)c1 | - | -
Cc1ccc(C)c(N2CCN(c3ccc(S(=O)(=O)c4ccccc4)nn3)CC2)c1 | + | -
COc1ccccc1N1CC(C)Cn2c1nc1c2c(=O)n(Cc2ccc(C)cc2)c(=O)n1C (configuration not stated) | + | .
COc1cc(/C=C/C(=O)N2CCCCCC2)ccc1OCc1ccccc1 | - | -
O=C(Cc1cc(-c2ccc3c(c2)OCO3)on1)NCc1ccco1 | - | -
CCOc1ccc2ccccc2c1C(=O)NCC(O)c1ccc(C(F)(F)F)cc1 (configuration not stated) | . | -
CCn1nc(C(=O)N=c2sc3cc(OC)ccc3n2CCSC)cc1C | . | -
CN(C)S(=O)(=O)N1CCN(c2ccc(Nc3ccncc3)nn2)CC1 | - | -
Cc1cc(F)ccc1S(=O)(=O)NCC1CCN(C2CCCC2)CC1 | - | -
Cc1ccc(-n2ccnc2N2CCN(C(=O)CCc3ccccc3)CC2)cc1 | - | -
CCOc1ccc2ccccc2c1C(=O)NCC(O)(c1ccco1)C1CC1 (configuration not stated) | + | -
COc1cccc(C(=O)NCC2CCN(Cc3cccs3)CC2)c1OC | . | -
O=C(NCCCN1CCOC(c2ccccc2)C1)c1ccc(F)c(F)c1 (configuration not stated) | - | -
CS(=O)(=O)N1CCCc2cc(NC(=O)Oc3ccccc3)ccc21 | - | -
O=C(NCc1cccs1)NCC(O)c1ccc(C(F)(F)F)cc1 (configuration not stated) | - | .
CSc1nn(CC(=O)Nc2cccc(Cl)c2)c(N)c1S(=O)(=O)c1ccccc1 | + | .
Cc1ccc(S(=O)(=O)N2CCCc3cc(NC(=O)Oc4ccccc4)ccc32)cc1 | + | .
O=C(Nc1ccc2ncsc2c1)c1ccc(S(=O)(=O)N2CCOCC2)cc1 | - | -
COc1ccc(C(=O)Nc2nnc(-c3ccccc3OC)o2)cc1OC | + | .
SMILES | AMPAR-TARP mod | GIRK2 act
N#C/C(=C\c1cccs1)c1nc2ccccc2s1 | + | .
COc1ccccc1-c1nnc(NC(=O)Cc2ccc(SC)cc2)o1 | - | .
COc1ccc(OC)c(C(=O)/C=C/c2ccccc2Cl)c1 | + | .
CCc1ccc(Oc2cc(N3CCC(C(=O)NCc4ccccc4F)CC3)ncn2)cc1 | + | -
CCOc1ccc(-c2nnc(NC(=O)CC)o2)cc1OCC | + | -
CCN(CC)C(=O)Oc1ccc2c(=O)c(-c3ccccc3)c(C)oc2c1 | - | .
COc1ccc(C(=O)Nc2nnc(-c3cc(C)nn3C)o2)cc1OC | . | -
COc1ccc(-c2nnc3ccc(OCCNC(=O)Nc4ccc(F)cc4)nn23)cc1 | + | -
COc1cc(/C=C2\SC(=S)N(c3ccccc3Br)C2=O)cc(OC)c1OC | - | .
COc1ccccc1C1=NN(C(=O)CCC(=O)O)C(c2ccc3nccnc3c2)C1 (configuration not stated) | - | -
CSc1nn(CC(=O)Nc2c(C)cccc2C)c(N)c1S(C)(=O)=O | + | -
CCn1ccnc1N1CCN(CC(=O)Nc2cc(C)cc(C)c2)CC1 | - | -
COc1ccc(CNC(=O)c2sccc2S(=O)(=O)N2CCN(c3ccccc3F)CC2)cc1 | . | -
COc1ccc(Cl)cc1C(=O)NCC(O)(c1ccccc1)C1CC1 (configuration not stated) | + | .
COc1cc(NC(=O)c2ccc3ccccc3c2)ccc1N1CCCC1=O | - | -
O=C(CC1SC(=O)N(CC(=O)c2ccccc2)C1=O)Nc1ccc(Br)cc1 (configuration not stated) | - | -
COc1cccc(-c2cc(C(=O)NCCCN(C)C)c3c(C)nn(C4CCS(=O)(=O)C4)c3n2)c1 (configuration not stated) | - | -
COc1coc(C(=O)Nc2ccc(F)c(F)c2)cc1=O | + | -
COc1ccc(Cl)cc1NC(=O)Nc1ccc(N2CCCS2(=O)=O)cc1 | - | -
CCSc1nnc(NC(=O)Cn2c(-c3cnccn3)nc3ccccc32)s1 | - | -
COc1ccc(N2CCN(C(=O)c3ccc(S(=O)(=O)N4CCCC4)cc3)CC2)nn1 | . | -
CC(=O)Cc1nsc(NC(=O)c2oc3ccc(C)cc3c2C)n1 | - | .
O=C(CN1CC(c2nc(-c3cccc(C(F)(F)F)c3)no2)C1)NCC1CCCO1 (configuration not stated) | . | -
O=c1n(CCc2ccccc2)nc2ccc(S(=O)(=O)N3CCSCC3)cn12 | - | -
CCc1nc2sc3c(c2c2nncn12)CCC3 | + | -
O=C(NC12CC3CC(CC(C3)C1)C2)N1CCC(c2cccs2)CC1 | + | -
